Assay results as given in PubChem BioAssay AID1839 (Johns Hopkins Ion Channel Center, 2009).
Out of some 2,400 compounds screened, about 220 (9.2%) were called active. Shown is part of a subset that was picked to be rich in actives. A number with no mark means an inactive call.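 How the source made its calls: active means signal change above the mean of dofetilide-free buffer controls plus 3 SD, so a positive margin; inactive means the rest.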

Experiment: nonspecific flux effects in parental CHO-K1, confirmation, counter-screen for hERG block protection project, cell-based, CHO-K1 parental line, FluxOR thallium flux (AID 1839);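 further: compounds applied alone with no dofetilide to cells lacking hERG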
Settings: CHO-K1 parental cells, FluxOR thallium flux fluorescence; at 10 µM

| Structure (SMILES) | signal change vs control minus 3*SD hit threshold (margin above threshold, higher = more increase) |
| --- | --- |
| Cc1ccc(C)c(NC(=S)NNC(=O)c2csc3c2CCC(C)C3)c1 (stereo not given) | -16.3% |
| Cc1cccc(-n2cc(-c3ccccc3)[nH]c2=S)c1 | -28% |
| C/C(=N\Nc1nc(C)c(C)s1)c1ccc([N+](=O)[O-])cc1 | -17.3% |
| CCOC(=O)C1=NN(C(=O)c2ccc(OC)cc2)C(O)(c2ccc(Cl)cc2)C1 (stereo not given) | 14.4% (active) |
| Fc1cccc(C2NN=C(c3ccccc3)S2)c1 (stereo not given) | -15.8% |
| C=CCn1c(=S)[nH]c2scc(-c3ccc(C)o3)c2c1=O | 27.1% (active) |
| O=C(NC(=S)Nc1nc(-c2ccccc2)cs1)c1ccco1 | -21.2% |
| S=c1nc(Cc2ccc(Cl)cc2)[nH]c2ccccc12 | 7.6% (active) |
| Cc1cccc(/N=C/c2sc3ccccc3c2O)n1 | -19.2% |
| CSc1cccc(NC(=O)CN2C(=O)c3ccccc3S2(=O)=O)c1 | -50.6% |
| CCn1c(O)c(N=NC(=O)CNC(=O)c2ccccc2F)c2ccccc21 | -28.7% |
| C/C(CC(=O)Nc1ccccn1)=N\NC(=O)C(=O)Nc1cccc(Cl)c1C | -14.9% |
| COc1ccc(CCn2c(S)nc3ccccc3c2=O)cc1 | -22.5% |
| CC(/C=C1\SC(=S)N(c2ccc(C(=O)O)cc2)C1=O)=C\c1ccccc1 | -40.7% |
| Clc1ccc(Nc2nc3cccnc3s2)cc1 | -29.8% |
| CC(C)COc1ccc(-c2nn(-c3ccccc3)cc2C(=O)Nc2nccs2)cc1 | -25.4% |
| NC(=O)c1cccc(N=Cc2cc(Cl)cc(Cl)c2O)c1 | -22.3% |
| Cc1ccc2nc(NC(=S)NC(=O)c3cccs3)sc2c1 | -3.1% |
| COc1ccc(NC(=O)C(=O)NNC(=O)C(C)Oc2ccc(Cl)cc2Cl)cc1 (stereo not given) | -10.9% |
| Cc1ccc(O)c(Sc2cc(C)ccc2O)c1 | -41.7% |
| CCOc1ccc(C(=O)Nc2ccccc2C(=O)O)cc1 | -21.4% |
| O=C(CC1CCCC1)Nc1ccc2c(c1)CCC2 | -18.5% |
| C=CCNC(=O)c1ccccc1NC(=O)COc1ccc(OC)cc1 | -31.9% |
| COc1cc(OC)cc(-c2nc3ccccc3c(=O)n2OC(=O)c2ccc(Br)cc2)c1 | -34.9% |
| CCCCCCC12CCC(C(=O)O)(CC1)CC2 | -8.9% |

| Structure (SMILES) | signal change vs control minus 3*SD hit threshold (margin above threshold, higher = more increase) |
| --- | --- |
| COc1ccc(NC(=O)CCN2C(=O)C3C4C=CC(C4)C3C2=O)cc1 (stereo not given) | -35% |
| Cc1ccc(S(=O)(=O)c2nnn3c2nc(N2CCOCC2)c2ccccc23)c(C)c1 | -25.3% |
| CCc1cc2cc(C)cc(C)c2[nH]c1=S | -11.2% |
| O=C(NC(=S)Nc1ccccc1)c1ccc(Br)o1 | -17.9% |
| CC(C)Nc1nc(SCC(N)=O)nc(N2CCOCC2)n1 | -27.8% |
| CN(C(=O)CSc1ncnc2sc(-c3ccccc3)cc12)C1CCS(=O)(=O)C1 (stereo not given) | 24.3% (active) |
| Cn1c(O)c(N=Nc2nc(-c3ccccc3)cs2)c2ccccc21 | 31.7% (active) |
| COc1ccc(CCNC(=O)c2cc3ccccc3oc2=O)cc1 | -38.8% |
| COc1ccc(-c2ccc(/C=N/NC(=O)c3cccnc3)o2)c([N+](=O)[O-])c1 | -34.4% |
| O=C(O)CCCCn1c(SCc2ccccc2Cl)nc2ccsc2c1=O | -18.4% |
| COc1ccc(C(=O)CC(=O)C(=O)Nc2ccc(C)c(Cl)c2)cc1 | -23% |
| Cc1cc(Cl)ccc1OC(C)C(=O)NCCc1ccc2c(c1)OCCO2 (stereo not given) | -37.2% |
| CC(C)=CCCC1=CCC2C(=O)NNC(=O)C2C1 (stereo not given) | -33.3% |
| O=C1C2C3C=CC(C4CC34)C2C(=O)N1/N=C/c1ccc(-c2ccc(F)cc2[N+](=O)[O-])o1 (stereo not given) | -30.5% |
| Cc1cc(-c2cccnc2)c(C#N)c(SCc2cccc(F)c2)n1 | -37.3% |
| S=c1[nH]c(-c2ccc(Cl)cc2)cs1 | 61.6% (active) |
| O=C(O)c1cc(N/N=C/c2ccc(-c3ccccc3)cc2)ccc1Cl | -29.5% |
| COc1cccc(C=NCCCN=Cc2cccc(OC)c2O)c1O | 0.5% (active) |
| CCOc1cc(N2CCOCC2)c(OCC)cc1NC(=O)CCC1CCCC1 | -19.4% |
| CCOc1ccc(CC(C(N)=O)C(N)=O)cc1 | -32.5% |
| CCc1ccc(OCC(=O)Nc2ncn[nH]2)cc1 | -35.2% |
| CC(NC(=O)NC1CCCCC1)c1ccc2c(c1)OCO2 (stereo not given) | -5.4% |
| CC(C)CCn1c(=S)[nH]c2ncccc2c1=O | -18.3% |
| CCCCC1(O)CC(C(F)(F)F)=NN1C(=O)COc1ccccc1 (stereo not given) | -36.4% |
| Cc1ccc(C(=O)NNC(=S)NC(=O)c2ccc(Cl)cc2)cc1 | -46.2% |
